Test results published in PubChem BioAssay AID1159580 (chemical genetic matrix, 2015).
Among all 5,500 compounds or so, about 2,000 (36%) were called active. Roughly 18% stayed inconclusive and do not appear here. Rule as the data show it: active = normalized growth mostly below about 0.91 (no sharp cut-off); inconclusive = no clear call, values can overlap the other calls; inactive = mostly above about 0.92. The list shows a part of the results.

Test: chemical genetic growth profiling, strain panel (AID 1159580);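 also: tested at 20 µM; growth read once vehicle control cultures reached saturation at 30 °C; 1 = growth at the plate median or of vehicle wells; lower values mean less growth of the strain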
Details: growth OD

Measured: normalized growth

CSc1nc(N)n(-c2ccccc2)n1
inactive: S. cerevisiae deletion strains, locus YAL013W, strain DEP1, stronger effect = lower value 1 | S. cerevisiae deletion strains, locus YBR229C, strain ROT2, stronger effect = lower value 1.02 | S. cerevisiae deletion strains, locus YCL061C, strain MRC1, stronger effect = lower value 1.02 | S. cerevisiae deletion strains, locus YDL101C, strain DUN1, stronger effect = lower value 1 | S. cerevisiae deletion strains, locus YDL134C, strain PPH21, stronger effect = lower value 1.01 | S. cerevisiae deletion strains, locus YDR150W, strain NUM1, stronger effect = lower value 0.916 | S. cerevisiae deletion strains, locus YEL061C, strain CIN8, stronger effect = lower value 1.06 | S. cerevisiae deletion strains, locus YGR078C, strain PAC10, stronger effect = lower value 1 | S. cerevisiae deletion strains, locus YGR229C, strain SMI1, stronger effect = lower value 0.99 | S. cerevisiae deletion strains, locus YHR030C, strain SLT2, stronger effect = lower value 1.05 | S. cerevisiae deletion strains, locus YHR087W, strain rtc3, stronger effect = lower value 1 | S. cerevisiae deletion strains, locus YJR043C, strain POL32, stronger effect = lower value 0.989 | S. cerevisiae deletion strains, locus YJR075W, strain HOC1, stronger effect = lower value 1 | S. cerevisiae deletion strains, locus YKL190W, strain CNB1, stronger effect = lower value 1.01 | S. cerevisiae deletion strains, locus YLR039C, strain RIC1, stronger effect = lower value 1.03 | S. cerevisiae deletion strains, locus YLR058C, strain SHM2 (second series), stronger effect = lower value 1.02 | S. cerevisiae deletion strains, locus YLR085C, strain ARP6, stronger effect = lower value 0.995 | S. cerevisiae deletion strains, locus YLR262C, strain YPT6, stronger effect = lower value 1.09 | S. cerevisiae deletion strains, locus YML094W, strain GIM5, stronger effect = lower value 0.988 | S. cerevisiae deletion strains, locus YMR219W, strain ESC1, stronger effect = lower value 1 | S. cerevisiae deletion strains, locus YMR263W, strain SAP30, stronger effect = lower value 1 | S. cerevisiae deletion strains, locus YNL153C, strain GIM3, stronger effect = lower value 1 | S. cerevisiae deletion strains, locus YNL298W, strain CLA4 (second series), stronger effect = lower value 1 | S. cerevisiae deletion strains, locus YNL322C, strain KRE1, stronger effect = lower value 1 | S. cerevisiae deletion strains, locus YNR030W, strain Alg12, stronger effect = lower value 1.02 | S. cerevisiae deletion strains, locus YPL055C, strain LGE1, stronger effect = lower value 0.994 | S. cerevisiae deletion strains, locus YPL241C, strain CIN2, stronger effect = lower value 1.01 | S. cerevisiae deletion strains, locus YPR135W, strain CTF4, stronger effect = lower value 1.07 | S. cerevisiae strains, strain wild type, stronger effect = lower value 1.01
